Experimental data as given in PubChem BioAssay (EPA / NIEHS).
Active and inactive are the calls of the source. Rule for the calls: active = hit-call score of the fitted dose curve at least 0.9, where 1 is the maximum; inactive = score below 0.9.

Test: ATG_SREBP_CIS: Attagene CIS-FACTORIAL HepG2 Assay for human Sterol Regulatory Element Binding (SREBP) (AID 2282962)
Details: HepG2 Attagene cis-factorial SREBP reporter, mRNA; actives raise or lower the signal
Method in brief: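 Readout: fluorescent reporter-transcript peaks resolved by capillary electrophoresis after RT-PCR. Cells were human HepG2 carrying transfected cis-promoter reporter constructs, dosed for 24 h. Gain or loss of signal was fitted against DMSO controls.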

Structure (SMILES) | AC50 | outcome
CCCCCCCCCCCC#N | 128 µM (active) | –
O=C(NC(=O)c1c(F)cccc1F)Nc1ccc(Oc2ccc(C(F)(F)F)cc2Cl)cc1F | – | inactive
CC1CCCC1.[C-]#[O+].[C-]#[O+].[C-]#[O+].[Mn] | – | inactive
CCCCNP(N)(N)=S | – | inactive
CC(=O)C=Cc1ccccc1 | – | inactive
Nc1ccccc1C(=O)Oc1ccc2ccccc2c1 | 65.5 µM (active) | –
C=CC(=O)OC | – | inactive
N#CCNCC#N | – | inactive
CN(C)N | – | inactive
CN1C[C@H](C(=O)N[C@]2(C)O[C@@]3(O)[C@@H]4CCCN4C(=O)[C@H](Cc4ccccc4)N3C2=O)C=C2c3cccc4[nH]cc(c34)C[C@H]21 | 16.4 µM (active) | –
O=[N+]([O-])C=Cc1ccccc1 | – | inactive
Nc1ccc(Cl)c(Cl)c1 | – | inactive
CCCCOP(=O)(O)OCCCC | – | inactive
O=C(O)CCl | – | inactive
CC(O)CN(CC(C)O)CC(C)O (configuration not stated) | – | inactive
Nc1cc(Cl)cc(Cl)c1 | – | inactive
O=[N+]([O-])c1ccc(Cl)cc1 | – | inactive
Cc1ccc(C)c2ccccc12 | – | inactive
C=CCO | – | inactive
COC(=O)COc1ccc(Cl)cc1Cl | – | inactive
[CH3][Sn]([Cl])([Cl])[Cl] | – | inactive
CC(=O)c1cc2c(cc1C)C(C)(C)C(C)CC2(C)C (configuration not stated) | 46.1 µM (active) | –
Nc1ccc(-c2ccc(N)c(N)c2)cc1N | – | inactive
C=CC(=O)OCCCCOC(=O)C=C | 80.9 µM (active) | –
CCOC(=O)C1OC1(C)c1ccccc1 (configuration not stated) | – | inactive
[Cl][Sb]([Cl])[Cl] | – | inactive
CC(C)[C@@H](C(=O)O[C@@H](C#N)c1cccc(Oc2ccccc2)c1)c1ccc(Cl)cc1 | – | inactive
